Bim-Mcl-1 = disrupts Bim peptide binding to human Mcl-1. Bead-based flow cytometry, Bim peptide-Mcl-1 binding. inhibition, % at 10 µM. 0.1% of 190,000 active. AID 1009; in the data active means inhibition above about 40%
Target sequence (Q07820 whole entry, looked up): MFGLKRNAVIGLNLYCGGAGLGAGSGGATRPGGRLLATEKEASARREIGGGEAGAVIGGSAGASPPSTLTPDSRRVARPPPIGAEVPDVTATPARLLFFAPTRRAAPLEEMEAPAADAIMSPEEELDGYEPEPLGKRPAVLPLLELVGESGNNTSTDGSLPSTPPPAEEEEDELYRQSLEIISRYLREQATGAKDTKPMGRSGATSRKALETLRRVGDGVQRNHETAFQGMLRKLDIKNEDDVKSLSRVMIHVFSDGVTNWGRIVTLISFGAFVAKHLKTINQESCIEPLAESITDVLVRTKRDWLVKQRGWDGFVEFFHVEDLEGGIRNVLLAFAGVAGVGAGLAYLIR
Calpain2 inh = calpain II (pig) inhibition. inhibition, % at 16 µM. AID 1236. 0.37% of 220,000 active. purified calpain II, fluorogenic peptide substrate, 30 min;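 active means inhibition above about 50%, limit read from the data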
Mcl1-Noxa inh = disrupts binding of human Mcl-1 to Noxa peptide | inhibition, % at 21.7 µM | 1.5% of 220,000 active | AID 1022 | Q07820 | TR-FRET Mcl-1/Noxa peptide binding, 2 h;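 active means compounds that cut the protein-peptide binding signal by more than 50% relative to plate controls in a single-dose test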;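 further: His-tagged Mcl-1 with rhodamine Noxa BH3 peptide and terbium anti-His antibody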
TNF necrop inh = inhibitors of TNF-alpha induced necroptosis in Jurkat FADD-/- cells. AID 463075. 0.068% of 220,000 active. Jurkat FADD-/- TNF necroptosis rescue, ATP luminescence, 24 h; 0 = TNF only, 100 = no-TNF cells. activation (protection from cell death), % at 10 µM;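 active means activation, meaning protection from cell death, of at least 50% relative to plate controls; inactive means activation below 50%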;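 further: necroptosis triggered by 40 ng/mL TNF-alpha added together with compound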
L929 necroptosis = L929 zVAD cell death inhibition; L929 zVAD necroptosis rescue, ATP luminescence, 24 h; with zVAD 60 µM; 0.38% of 220,000 active; viability rescue, % at 10 µM; AID 1377;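 active means activation, scaled between plate controls, above about 75%, limit read from the data; inactive means activation under that limit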
Mcl1 Bid PPI = Mcl-1/Bid interaction inhibition; TR-FRET Mcl-1/Bid-Dy647 peptide binding, 1536-well; inhibition, % at 21.7 µM; 0.97% of 220,000 active; Q07820;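 active means compounds that cut the binding signal by more than half at the single screening dose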;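 further: His-tagged Mcl-1 with europium anti-His antibody binding Bid BH3 peptide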
Each line names hits and unclear results; the compound was inactive in the other large screens. Hits are enriched below; roughly 2.8% of the tested compounds scored in any of these assays.

CCOC(=O)c1cc(-c2ccco2)nc2c1c(C)nn2CCC#N	none
Cc1cc(C)c(Cn2c(=O)n(CCCC(=O)NCc3ccco3)c(=O)c3ccccc32)c(C)c1	none (no result: Bim-Mcl-1, Calpain2 inh, Mcl1-Noxa inh, Mcl1 Bid PPI)
COc1ccccc1N1CCN(CC(O)COc2ccc3c(c2)CCC3)CC1 (centres undefined)	none
CCN(CC)C(=O)CSc1nc2ccc(NC(=O)CSc3nccn3C)cc2s1	Mcl1-Noxa inh 56
CCn1c(C)cc(/C=C2/NC(=O)N(CC(=O)Nc3cccc(C)c3)C2=O)c1C	Mcl1-Noxa inh 54, Mcl1 Bid PPI 85
CCOC(=O)c1cc(-c2ccc(C)cc2)n(CCC(=O)N2CCN(c3ccccn3)CC2)c1C	none
Cc1ccn2c(-c3n[nH]c(=S)n3C)c(C)nc2c1	Mcl1-Noxa inh 54
CCCCCCCNC1=CC(=O)CC(c2ccccc2)C1 (centres undefined)	Calpain2 inh 74
Cn1c2c(c(=O)n(C)c1=O)C(CC(=O)Nc1ccccc1)C(=O)N2 (centres undefined)	Calpain2 inh 92
COc1cc(/C=C(\C#N)c2nc3ccccc3s2)cc([N+](=O)[O-])c1O	Mcl1-Noxa inh 99
CCc1ccc(N2C(=O)CC(NNc3nc4ccccc4s3)C2=O)cc1 (centres undefined)	none
CCOc1ccc2nc(NC(=O)C3CCCN(S(=O)(=O)c4cccc5nonc45)C3)sc2c1 (centres undefined)	Mcl1 Bid PPI 59.4
Cc1ccc(C(=O)NCC(=O)N2CCN(c3ncccn3)CC2)s1	Mcl1 Bid PPI 65.3
COc1cc(NC(=O)CN2C(=O)NC(c3ccccc3)(c3ccccc3)C2=O)c(C)cc1[N+](=O)[O-]	none
O=C(N/N=C\C=C\c1ccco1)c1cc(-c2ccc3ccccc3c2)n[nH]1	Mcl1-Noxa inh 93.2
O=C(O)COn1c(-c2ccccc2)nc2ccc([N+](=O)[O-])cc21	Mcl1-Noxa inh 55
COc1cc(Cl)c(C)cc1NC(=O)CSc1cc(Cl)ccc1Cl	Mcl1-Noxa inh 56
Fc1cc(F)c2nc(Nc3nc4cc5c(cc4s3)OCO5)sc2c1	Mcl1-Noxa inh 98.8, Mcl1 Bid PPI 91.0
Cc1oc(-c2ccc(Cl)cc2)cc1C(=O)/C(C#N)=C/Nc1ccccc1	none (no result: Bim-Mcl-1)
Cc1ccc(-c2noc(-c3ccccc3C(=O)N3CCCC3)n2)cc1	none
COc1ccc(N(CC(=O)Nc2ccccc2F)S(=O)(=O)c2ccc(C)c([N+](=O)[O-])c2)cc1	none
CCc1ccccc1Nc1nc2ccccc2n1C(C)C	none
O=C(CCn1c(=S)oc2ccccc21)NCCC1=CCCCC1	none (no result: Bim-Mcl-1)
CCN(CC)C(=O)COC(=O)c1cc(-c2ccc(OC)cc2)nc2ccccc12	Mcl1 Bid PPI 96.8
COc1ccc(CN2C(=O)Cc3c2nc(N)c2c(N)nc(N4CCCCC4)c(C#N)c32)cc1	Mcl1-Noxa inh 58
COc1ccc(-c2nc3c(-c4ccc(F)cc4)cnn3cc2C)cc1F	none
Cc1ccc2c(N)c(C(=O)N(c3ccccc3)c3ccccc3)sc2n1	none
COc1cc(-c2nc(-c3ccccc3)c(-c3cccs3)[nH]2)cc(OC)c1OC	none
CCN1CCCc2cc(CN(CCN3CCOCC3)C(=S)Nc3ccccc3C)ccc21	Mcl1-Noxa inh 72
CCOc1ccc(CN(C)CC(=O)Nc2ccc(N3CCOCC3)cc2)cc1OC	none
COc1ccc(C(=O)c2ccccc2)c2c(O)ccc(C(=O)c3ccccc3)c12	none
CC1=CC(C)(C)Nc2ccccc21	Mcl1-Noxa inh 67.4
COc1ccc2c(c1)NC(C)(C)C=C2C	none
Cc1ccc(S(=O)(=O)NCC(=O)OCC(=O)NC(=O)NC2CCCC2)cc1	none
Cc1ccccc1NC(=S)NNC(=O)c1ccncc1	none
N#C/C(=C\c1cccnc1)c1nc2c(s1)CCCC2	none
O=C(Nc1cccnc1)c1cccc(-c2cc3ccccc3oc2=O)c1	Mcl1 Bid PPI 56.9
CCn1cc(-c2n[nH]c(=S)n2-c2ccc(C)cc2Br)c(=O)c2ccc(C)nc21	none (no result: Bim-Mcl-1)
CCOC(=O)c1cccc(NC(=O)CCNS(=O)(=O)c2ccc3c(c2)CCN3C(=O)CC)c1	Mcl1 Bid PPI 70.4
COc1cc(NC(=O)C2CCN(S(=O)(=O)c3cccc4nonc34)CC2)cc(OC)c1	Mcl1 Bid PPI 81.1
CC(=O)N1CCc2cc(S(=O)(=O)NCCC(=O)Nc3cccc(C)c3)ccc21	none
O=C(Nc1nc(-c2ccccc2)cs1)c1cccc([N+](=O)[O-])c1	none
COc1ccc(Nc2c(C)cccc2C)cc1	none
O=c1nc(SCc2ccccc2Cl)nc(-c2ccc(Cl)cc2)[nH]1	Calpain2 inh 50 (no result: Bim-Mcl-1)
COc1ccc(NC(C)c2ccccc2)cc1 (centres undefined)	TNF necrop inh 51.5
Cc1ccc(-c2nc(NC(=O)CSc3cc(C)c4ccccc4n3)ns2)cc1	none (no result: L929 necroptosis)
Cc1cccc(OCCCCCn2ccnc2)c1	Mcl1 Bid PPI 51
COc1cccc(/C=C(/C(=O)OCC(=O)NC2CCCC(C)C2C)c2ccccc2)c1 (centres undefined)	Calpain2 inh 56
CN(C)CCC1Sc2ccccc2Oc2ccccc21 (centres undefined)	Mcl1 Bid PPI 58
CC1CCN(C(c2ccc(N(C)C)cc2)c2nnnn2C(C)(C)C)CC1 (centres undefined)	Mcl1-Noxa inh 77.8
CN1CCN(c2ncnc3c2[nH]c2ccc(F)cc23)CC1	none
N#Cc1sc2nc(-c3ccccc3)cc(-c3ccco3)c2c1N	Mcl1-Noxa inh 102, Mcl1 Bid PPI 74
CCc1cc2c3c(c1)C1(C(=O)N3C(C)(C)C=C2C)C(C#N)=C(N)Oc2[nH]c(=O)[nH]c(=O)c21 (centres undefined)	none
CC[N+]1(C)CC2CCC(C)(C1)C2(C)C (centres undefined)	none
COc1ccc(Cl)cc1NC(=O)CN(C)CC(=O)NC(C)c1ccccc1 (centres undefined)	none
O=C(NCC1CCCO1)c1cc([N+](=O)[O-])ccc1Cl (centres undefined)	Mcl1 Bid PPI 93.6
CCN(CC(=O)Nc1ccc2c(c1)OCCO2)S(=O)(=O)c1cccs1	Mcl1 Bid PPI 64
Oc1[nH]c2ccccc2c1N=Nc1ncnc2c1oc1ccccc12	Mcl1-Noxa inh 65 (no result: Bim-Mcl-1)
O=C(NC(=S)Nc1ccc2c(c1)OCCO2)c1ccccc1F	Mcl1 Bid PPI 68
O=C(COC(=O)c1cc(-c2ccco2)nc2ccccc12)NCc1ccccc1	none
CN(C)c1ccc(NC(=O)c2ccc3c(c2)nnn3C)cc1	Mcl1-Noxa inh 60.5
Cc1ccc(C(=O)Nc2nnc(CC(=O)N/N=C/c3ccncc3)s2)cc1	Mcl1-Noxa inh 63.2
COc1ccc(-c2csc(Nc3ccc(S(N)(=O)=O)cc3)n2)cc1	Mcl1-Noxa inh 53
O=C(Nc1cccc([N+](=O)[O-])c1)c1ccc(-c2ccccc2)cc1	none
O=C(NCCc1ccccc1)C1CCN(Cc2ccccc2F)CC1	none

High-throughput results: PubChem BioAssay, several laboratories
